Measured values: PubChem BioAssay (NCI)
About 79,000 compounds went through this panel and 15% of them were active in at least one assay; those are over-represented in the sample as a whole. No stated cut-off is given here; in the data, active means growth inhibition above about 70%; inactive means the rest.

What was measured:
[1] = NCI Yeast Anticancer Drug Screen. Data for the rad50 strain (AID 155);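 further: 0% = growth of vehicle-only cultures of the same strain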; settings: S. cerevisiae rad50 strain growth inhibition; at 50.0 µM; active compounds read high
How it was run: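 Relative growth inhibition (compound vs vehicle) was measured in yeast with a defined repair-gene alteration.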

[2] = NCI Yeast Anticancer Drug Screen. Data for the mec2-1 strain (AID 157); settings: S. cerevisiae mec2-1 strain, at 50.0 µM, active compounds read high
How it was run: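 Mutant yeast (mec2-1) grown with compound; growth inhibition relative to vehicle control reported.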

[3] = NCI Yeast Anticancer Drug Screen. Data for the sgs1 mgt1 strain (AID 161);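 further: 0% = growth of cultures given vehicle only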; settings: S. cerevisiae sgs1 mgt1 strain, at 50.0 µM, active compounds read high
How it was run: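 Growth of a repair-deficient yeast mutant was monitored after compound treatment and expressed as inhibition relative to vehicle-treated cultures.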

[4] = NCI Yeast Anticancer Drug Screen. Data for the cln2 rad14 strain (AID 165);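 further: 0% = growth equal to vehicle treated cultures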; settings: S. cerevisiae cln2 rad14 strain, at 50.0 µM, active compounds read high
How it was run: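 Readout is yeast growth inhibition versus vehicle-treated controls, using a strain with cln2 and rad14 alterations exposed to compound.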

[5] = NCI Yeast Anticancer Drug Screen. Data for the bub3 strain (AID 167); settings: S. cerevisiae bub3 mutant strain, at 50.0 µM, active compounds read high
How it was run: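 Screening used yeast with an engineered genetic alteration affecting cell cycle control. Compound-exposed cultures were compared with vehicle cultures, and reduced growth was taken as inhibition.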

[6] = NCI Yeast Anticancer Drug Screen. Data for the mlh1 rad18 strain (AID 175); settings: S. cerevisiae mlh1 rad18 strain growth inhibition; at 50.0 µM; active compounds read high
How it was run: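 Genetically defined yeast (DNA repair-deficient) exposed to compounds; growth inhibition determined relative to vehicle.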

Measured: growth inhibition

CCOC(=O)C(C)CC(=O)C(C)CC(=O)C(C)C (stereo unspecified)
inactive: [1] -9.95% | [2] 6.1% | [3] -13.3% | [4] -14.2% | [5] -9.75% | [6] -5.05%

O=C(O)CNC1CCCC1
inactive: [1] -1.3% | [2] 3.65% | [3] 4.35% | [4] -1.6% | [5] 4.95% | [6] -15.1%

CCOC(=O)c1nc2c(n(O)c1=N)CCC/C2=N\O
inactive: [1] 4.1% | [2] -1.6% | [3] -8.8% | [4] 14.2% | [5] 3.8% | [6] 5.45%

Cc1ccc(/C=N/n2c(Cc3ccccc3)n[nH]c2=O)cc1
inactive: [1] 16.9% | [2] 5.1% | [3] 3.65% | [4] 11.8% | [5] 4.25% | [6] 25.6%

CC(=O)Nc1ccc(N)cc1-c1ccc(N)cc1
inactive: [1] -2.75% | [2] -16.9% | [3] 1.5% | [4] 29.1% | [5] 5.25% | [6] -18%

CCCCCCCC(=O)Oc1c(Cl)c(Cl)c(C#N)c(Cl)c1C#N
inactive: [1] 20.9% | [2] -3.55% | [3] 11.5% | [4] 13.7% | [5] 5.8% | [6] 25.4%

O=C(O)Cc1cc(I)c(Oc2ccc(O)cc2)c(I)c1
inactive: [1] -5% | [2] -29.4% | [3] 6.05% | [4] 15.2% | [5] -9.5% | [6] 3.9%

COc1cc(C2C3=C(COC3=O)Oc3cc4c(cc32)OCO4)ccc1OC(C)=O (stereo unspecified)
inactive: [1] 20.7% | [2] 5.55% | [3] -13.8% | [4] 21.1% | [5] -4.35% | [6] -5.2%

Cc1cc(=O)oc2c(C)c(O)ccc12
inactive: [1] 0% | [2] -16.5% | [3] -3.15% | [4] 13.7% | [5] -16.6% | [6] 16.4%

CCC(=O)C1(N2CCOCC2)CCN(CCCC(=O)c2ccc(F)cc2)CC1
inactive: [1] -25.4% | [2] -9.45% | [3] -1.75% | [4] 1.5% | [5] -0.3% | [6] 22.1%

CCOC(=O)c1c(C)c2c(n1C)CCC(C#N)C2=O (stereo unspecified)
inactive: [1] 9.3% | [2] 10.4% | [3] 9.8% | [4] 21.1% | [5] 9.05% | [6] 17.5%

CCCC(CC)=C(c1ccc(OC(C)=O)cc1)c1ccc(OC(C)=O)cc1
inactive: [1] 44.4% | [2] 24.3% | [3] 51.5% | [4] 38.9% | [5] 31% | [6] 54.7%

O=C(C[n+]1ccncc1)c1ccccc1
inactive: [1] -20.8% | [2] -18.7% | [3] -6.35% | [4] -6.25% | [5] -10.2% | [6] 2.65%

CCOC(=O)N1CCN(P(=O)(Nc2ccc3nc(NC(=O)OC)[nH]c3c2)Oc2ccccc2)CC1 (stereo unspecified)
inactive: [1] -38.5% | [2] -6.9% | [3] 0.55% | [4] -9.4% | [5] -9.65% | [6] -37.1%

N#CC(C#N)=CNC(=S)Nc1ccc(Cl)c(Cl)c1
inactive: [1] 44.1% | [2] 39.7% | [3] 47.6% | [4] 37.7% | [5] 36% | [6] 62.5%

O=C(/C=C/c1ccco1)c1ccc(NCc2nc3ccccc3[nH]2)cc1
inactive: [1] 40.2% | [2] -7% | [3] 41.5% | [4] 33.9% | [5] 13.8% | [6] 25.8%

CC(C)(C)OC(=O)N(CCCCNC(=O)c1ccccc1)CCCNC(=O)c1ccccc1
inactive: [1] 13.4% | [2] -8.5% | [3] -30% | [4] -26.5% | [5] -36.5% | [6] -64%

CC[O-].CC[O-].O=C([CH-]C(=O)c1cccnc1)c1ccccc1.O=C([CH-]C(=O)c1cccnc1)c1ccccc1.[Ti+4]
inactive: [1] -0.05% | [2] 19.8% | [3] -19.9% | [4] -16.2% | [5] -11.6% | [6] -8.4%

CC(=O)Nc1ccc(S(=O)(=O)NCCC(=O)O)cc1
inactive: [1] -9.7% | [2] -16.6% | [3] 2.45% | [4] 4.3% | [5] 4.45% | [6] 21.8%

CCCOC(=O)CNC(=O)OC(C)(C)C
inactive: [1] 17.6% | [2] 14.8% | [3] 1.15% | [4] 0.55% | [5] -4.95% | [6] -4.35%

CCCCc1c[nH]c(=O)[nH]c1=O
inactive: [1] 4.55% | [2] 5.05% | [3] -8.4% | [4] -34.6% | [5] -12.6% | [6] 5.7%

Cc1[nH]nc(-c2ccon2)c1N
inactive: [1] -4.45% | [2] -3.3% | [3] -27.4% | [4] -20.5% | [5] 13.2% | [6] -6.6%

COc1ccc2c(c1)OC[C@@H]1c3cc(O)c(OCc4ccccc4)cc3O[C@]21C
inactive: [1] 9.9% | [2] 40.8% | [3] 10.3% | [4] 53.5% | [5] 21.7% | [6] -26%

CCC(COC(=O)C(c1ccccc1)c1ccccc1)NC1CCCCC1 (stereo unspecified)
inactive: [1] 27.4% | [2] 14.3% | [3] 44.8% | [4] 14.8% | [5] 6.45% | [6] 27.6%

CCOC(=O)c1nc2ccccc2nc1NCc1ccc(OC)cc1
inactive: [1] -6.5% | [2] -6.45% | [3] -30.4% | [4] 6.55% | [5] -22.4% | [6] 3.4%

Nc1ncnc2c1ncn2C(=O)NC12CC3CC(CC(C3)C1)C2
inactive: [1] 9.75% | [2] 14.6% | [3] 8.7% | [4] 18.1% | [5] 8.25% | [6] -8.2%

O=C(O)CCC1CCc2cccc(OCC(=O)O)c2C1=O (stereo unspecified)
inactive: [1] 2% | [2] -4.3% | [3] -16.2% | [4] 23.5% | [5] -4.4% | [6] -11.7%

CC(=O)Nc1cnc2ccccc2c1
inactive: [1] 9.65% | [2] -0.4% | [3] 7.1% | [4] -2.8% | [5] 4.6% | [6] -15.7%

NC(=O)C1=C(O)C(=O)NC1=O
inactive: [1] 1.6% | [2] 1.55% | [3] 8.9% | [4] -29.8% | [5] 7.05% | [6] -5.1%

CCCCCCCCCCCCCCCCCCOCCCCCC
inactive: [1] -8.65% | [2] -30.1% | [3] -19.8% | [4] 4.2% | [5] -10.3% | [6] -7.55%

CCCCC1C/C=C/C=C/C=C/C=C/C(OC2OC(C)C(O)C(N)C2O)CC2OC(O)(CC(O)CC3OC3/C=C/C(=O)O1)CC(O)C2C(=O)O (stereo unspecified)
inactive: [1] 30.6% | [2] 9.5% | [3] 2.75% | [4] 17.6% | [5] -1.7% | [6] 11.2%

CC(=O)NC1CON(C(C)=O)C1=O (stereo unspecified)
inactive: [1] 2.75% | [2] 0.65% | [3] -9.85% | [4] -54.4% | [5] 2.7% | [6] -6.75%

Cc1cc(C)nc(NS(=O)(=O)c2ccc(Nc3c4ccccc4nc4c(C(=O)Nc5ccc(S(=O)(=O)N=C(N)N)cc5)cccc34)cc2)n1
inactive: [1] 24.1% | [2] 35.8% | [3] 30.9% | [4] 35.2% | [5] 19.6% | [6] 44.1%

CC(=O)C(C)(C)O
inactive: [1] 45.4% | [2] -5.55% | [3] 48.8% | [4] -8.7% | [5] 14.2% | [6] 38.9%

COC(=O)c1ccccc1N(C(=O)c1ccccc1)c1ccccc1C
inactive: [1] -16.1% | [2] -13.3% | [3] -18.9% | [4] 10.4% | [5] -11.3% | [6] -55%

CCSC1=C(C)N(C=NC(C)(C)C)CC1
inactive: [1] -3.7% | [2] -23.5% | [3] -38% | [4] 7.4% | [5] -28.8% | [6] -14%

CN(C)c1cc2ccccc2oc1=O
inactive: [1] 5.3% | [2] -0.75% | [3] -2% | [4] -5.75% | [5] 9% | [6] 6.45%

Cc1nc(N)nc(N)c1N1CCN(c2ccc(C(=O)NC(C(=O)O)C(=O)O)cc2)CC1
inactive: [1] -4.8% | [2] -15.6% | [3] -25.8% | [4] 4.55% | [5] -38.2% | [6] -37.8%

CSc1nc(NC2OCC(OC(C)=O)C(OC(C)=O)C2OC(C)=O)c(N=CC=Nc2c(NC3OCC(OC(C)=O)C(OC(C)=O)C3OC(C)=O)nc(SC)[nH]c2=O)c(=O)[nH]1 (stereo unspecified)
inactive: [1] 11.8% | [2] -7.9% | [3] -0.35% | [4] 7.15% | [5] -1.65% | [6] 8.25%

COc1ccc2c3c([nH]c2c1)C(C)N(S(=O)(=O)c1ccccc1)CC3 (stereo unspecified)
inactive: [1] -8.1% | [2] -0.9% | [3] -2.65% | [4] -4.9% | [5] 8.45% | [6] 5.7%

CCOC(=O)[C@H]1Nc2c(cccc2[N+](=O)[O-])[C@H]2OCC[C@@H]12
inactive: [1] -12.8% | [2] -22.3% | [3] -0.45% | [4] 11.4% | [5] -22.6% | [6] -26.9%
